ASK1 primary: inhibitors of human ASK1 kinase. inhibition, % at 7.44 µM. AlphaScreen MKK6 phosphorylation by ASK1, luminescence. Q99683. 22,000 tested, 0.99% active; in the data active = inhibition above about 35%;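 also: 0% = median of compound wells and 100% = no enzyme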
ULK1 inh: human ULK1 kinase inhibition, primary screen | O75385 | 30,000 tested, 1.9% active | AlphaScreen Atg13 phosphorylation by ULK1, luminescence | AID 1259251 | inhibition, % at 5.96 µM; in the data active = inhibition above about 43%;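 also: 0% = median of compound wells and 100% = no enzyme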
The depositor's hits bear a star. This is a sample that favours compounds with a hit; in the whole collection about 2.4% have one here.

`c1cc(Nc2nc(NC3CC3)c3ncn(C4CCCCC4)c3n2)ncn1` gave ASK1 primary -40 and ULK1 inh 44*.
COc1cc(N2CCOCC2)ccc1Nc1cc(NCc2ccccc2)c(C(F)(F)F)cn1 was read as ASK1 primary 1 and ULK1 inh 18.
`CC(C)n1cnc2c(NCCN3CCOCC3)nc(-c3ccc(N4CCOCC4)nc3)nc21` gave ASK1 primary -3 and ULK1 inh 10.
`c1cc(-c2ccnc(Nc3ccc(-c4nn[nH]n4)cc3)n2)cc(N2CCOCC2)c1` gave ASK1 primary -4 and ULK1 inh -24.
CC(C)C[C@H](O)C(=O)N1CCC(Nc2ccc3[nH]ncc3c2)CC1 was read as ASK1 primary -38 and ULK1 inh 53*.
`O=C(Nc1ccc(N2CCOCC2)cc1)C1CCN(c2ccc(Nc3ccc4ncccc4c3)nn2)CC1` gave ASK1 primary -19 and ULK1 inh 49*.
For COc1cc2c(cnn2-c2cccc(C(=O)NCCN3CCOCC3)c2)cc1Nc1ccccc1 the results were ASK1 primary -3 and ULK1 inh -18.
O=C(OCC1(COC(=O)c2cccnc2)CCCC(COC(=O)c2cccnc2)(COC(=O)c2cccnc2)C1O)c1cccnc1 was read as ULK1 inh 45*.
Screening O=C(Cc1cn(-c2ccc(N3CCOCC3)nn2)c2ccccc12)NCc1nc2ccccc2[nH]1 returned ASK1 primary 0 and ULK1 inh 3.
CC(=O)Nc1ccccc1 was read as ULK1 inh 58*.
`O=C(C1CCC(Nc2nccc(-c3ccc4nc(C5CC5)[nH]c(=O)c4c3)n2)CC1)N1CCCC1` (centres undefined) gave ASK1 primary -6 and ULK1 inh 23.
Screening CCN(CC)CCC(=O)N1c2ccccc2Sc2ccc(C(F)(F)F)cc21 returned ULK1 inh 45*.
CNC(=O)c1ccccc1Nc1cc(NC(=O)Cc2ccccc2OC)ncc1C(F)(F)F was read as ASK1 primary 14 and ULK1 inh 51*.
Screening O=C(Nc1ccc(N2CCOCC2)cc1)c1ccc2nc(Nc3ccc(-n4ccnc4)cc3)sc2c1 returned ASK1 primary 2 and ULK1 inh 11.
`Clc1cnc(Nc2ccc(-n3cnc(N4CCOCC4)n3)cc2)nc1-c1ccno1` gave ASK1 primary -29 and ULK1 inh 7.
Nn1cnnc1N/N=C/c1ccc(-c2cccc([N+](=O)[O-])c2)o1 was read as ULK1 inh 45*.
CN1CCN(c2ccc(-c3cc(C(=O)Nc4ccccc4)ccn3)cc2)CC1 was read as ASK1 primary 8 and ULK1 inh 34.
`CC(C)n1cnc2c(NC3CCN(Cc4ccccc4)CC3)nc(Nc3ccncn3)nc21` gave ASK1 primary 12 and ULK1 inh 15.
For c1cc(-c2cn[nH]c2)cc(Nc2ccc(N3CCOCC3)cc2)n1 the results were ASK1 primary -2 and ULK1 inh 27.
Screening O=C(O)C(=Cc1ccc(-c2ccc(Cl)cc2)o1)C(=O)O returned ULK1 inh -4.
For COc1cc(Nc2nc(Nc3ccc(NC(C)=O)cc3)c3ncn(C(C)C)c3n2)cc(OC)c1OC the results were ASK1 primary 12 and ULK1 inh 10.
Screening O=C(NCCCN1CCCC1=O)c1cccc(NCc2ccc3c(c2)OCO3)n1 returned ASK1 primary -11 and ULK1 inh -6.
Cc1cc(-c2nc(Nc3ccc(-n4cnc(N5CCOCC5)n4)cc3)ncc2Cl)no1 was read as ASK1 primary -35 and ULK1 inh 44*.
O=C(NCCO)c1csc(-c2cccs2)n1 was read as ASK1 primary -3 and ULK1 inh -16.
For O=C1CCCN1CCCNc1cc(Nc2nccc3ccccc23)ncn1 the results were ASK1 primary -3 and ULK1 inh 2.
Screening O=C1CCCN1CCn1cnc2c(NC3CCN(Cc4ccccc4)CC3)nc(Nc3ncccn3)nc21 returned ASK1 primary 8 and ULK1 inh 19.
`c1ccc(OCCNc2nc(Nc3ccc(N4CCOCC4)cc3)nc3nc[nH]c23)cc1` gave ASK1 primary 26 and ULK1 inh 69*.
`O=C1CCCN1CCCNc1ncnc2nc(Nc3ccc(N4CCOCC4)cc3)[nH]c12` gave ASK1 primary -4 and ULK1 inh 7.
Screening O=C(CN1C(=O)NC2(CCN(Cc3ccccc3)CC2)C1=O)NCc1ccc(F)cc1 returned ULK1 inh 3.
For CCCCC(CC)COC(=O)CC(C(=O)OCC(CC)CCCC)S(=O)(=O)O (centres undefined) the results were ULK1 inh 54*.
Cc1cnc(-c2c(C)noc2C)nc1NCCOc1ccccc1 was read as ASK1 primary -22 and ULK1 inh -2.
Screening O=C(NCc1ccccc1)c1cc(NCc2ccc3c(c2)OCO3)nc2ccccc12 returned ASK1 primary -7 and ULK1 inh 1.
For Cc1nccn1CC1CCc2c(c3ccccc3n2C)C1=O (centres undefined) the results were ULK1 inh 2.
For COc1cc(Nc2nc(Nc3ccnn3C)nc3c2ncn3CCN2CCCC2=O)cc(OC)c1OC the results were ASK1 primary -16 and ULK1 inh 9.
Screening CC(C)n1c(-c2cccc(N)c2)nc2c(NCCN3CCOCC3)ncnc21 returned ASK1 primary -5 and ULK1 inh -26.
Screening COc1cccc(CNS(=O)(=O)c2ccc(-c3ccnc4[nH]ccc34)cc2)c1 returned ASK1 primary -6 and ULK1 inh 22.
Screening COc1ccc(CCNc2nc(Nc3cc(OC)c(OC)c(OC)c3)nc3nc[nH]c23)cc1 returned ASK1 primary 14 and ULK1 inh 69*.
Screening O=C(N/N=C\c1ccc(-c2ccc([N+](=O)[O-])cc2)o1)c1cnccn1 returned ULK1 inh -3.
CC(C)n1cnc2c(Nc3ccc(N4CCOCC4)cc3)nc(NCc3cccnc3)nc21 was read as ASK1 primary 10 and ULK1 inh 47*.
O=C(Cc1cn(-c2ccc(N3CCN(Cc4ccc5c(c4)OCO5)CC3)nn2)c2ccccc12)Nc1ccccc1 was read as ASK1 primary -2 and ULK1 inh 0.
Screening c1cc(Nc2cc(Nc3ccc(N4CCOCC4)cc3)ncn2)ccn1 returned ASK1 primary 2 and ULK1 inh 82*.
For Cc1cc(Nc2ccc(OCCN3CCCCC3)cc2)nc(Nc2ccc(N3CCOCC3)cc2)n1 the results were ASK1 primary 10 and ULK1 inh 9.
Screening O=C(NC1CC1)c1ccnc(Nc2ccncn2)c1 returned ASK1 primary 2 and ULK1 inh 4.
For CC(=O)Nc1ccc(Nc2nc(Nc3ccc(N4CCOCC4)cc3)nc3c2ncn3C2CCCCC2)cc1 the results were ASK1 primary 8 and ULK1 inh 48*.
Screening COc1ccc(-c2ncc(C)c(Nc3cc(OC)c(OC)c(OC)c3)n2)cn1 returned ASK1 primary 18 and ULK1 inh 55*.
For O=C(OCCO)c1ccccc1O the results were ULK1 inh 0.
For CC(C)NC(=O)c1cccc(NC(=O)Nc2ccc(-c3ncnc4nc[nH]c34)cc2)c1 the results were ASK1 primary 26 and ULK1 inh 19.
COc1ccc(N2CCOCC2)cc1Nc1cc(Nc2ccccn2)c(C(F)(F)F)cn1 was read as ASK1 primary 20 and ULK1 inh 17.
For O=C(Nc1ccc2c(c1)OCO2)c1ccnc(Nc2ccncn2)c1 the results were ASK1 primary 14 and ULK1 inh 20.
Screening Nc1ccc(O)c(C(=O)O)c1 returned ULK1 inh 55*.
Screening CN(C)Cc1cnc(Nc2ccc(N3CCOCC3)cc2)cc1Nc1ccccc1C#N returned ASK1 primary 13 and ULK1 inh 5.
